Measurements as given in PubChem BioAssay AID1531 (NMMLSC, 2009).
“And” between values parts separate entries of the source, which are not always exact repeats. Identical values can stand only once. Among all 290,000 compounds or so, about 3,300 (1.1%) were called active. The sample as a whole holds a higher share of actives than the screen did. A number with no mark means an inactive call. Cut-off read from the data, not from the text of the source: active = binding response below about 67% or above about 130%; inconclusive = no clear call, values can overlap the other calls; inactive = in between.

Each compound was assayed against Mitogen-activated protein kinase kinase kinase 2 (Homo sapiens) (UniProt Q9Y2U5) (assay: modulators of MEK5 binding to wildtype MEKK2, primary screen, biochemical, multiplex bead flow cytometry, Alexa488-MEK5 (AID 1531)). Conditions: Alexa488-MEK5 binding to MEKK2 WT, at 10 µM, actives lie on both sides.

Row | Compound | binding response (% of control)
1 | O=C(Nc1cccc(Cl)c1)c1cc(S(=O)(=O)N2CCCCC2)c[nH]1 | 100%
2 | CC(C)(C)n1nc(Cc2cccc3ccccc23)c(C#N)c1N | 98%
3 | CN1C(=O)C2(OCCCO2)c2cc(Cl)ccc21 | 109%
4 | CCCc1cc(=S)n2c([nH]c3ccccc32)c1C#N | -3% [inhibitor] (active)
5 | CN(C)CCCN(C(=O)c1ccc(S(=O)(=O)N2CCCCCC2)cc1)c1nc2ccc(Br)cc2s1 | 237% (active)
6 | CCOC(=O)C1Nc2ccc(C(F)(F)F)cc2C2C=CCC12 (stereo unspecified) | 98%
7 | OC(CNCc1ccc2c(c1)OCO2)COc1ccccc1 (stereo unspecified) | 93%
8 | CC(=O)N(C)c1ccc(NC(=O)Nc2cccc3ccccc23)cc1 | 106%
9 | CCCc1nn(C)c2c(=O)[nH]c(-c3cc(S(N)(=O)=O)ccc3OCC)nc12 | 105%
10 | O=C(c1ccc(F)cc1)n1c(=S)nc2ccccn21 | 80%
11 | Cc1ccc2c(c1)N(CC(=O)N1CCC(C)CC1)C(=O)c1cccnc1O2 | 103%
12 | COc1ccc(OCC(=O)NNC(=O)c2cccc(C)c2)cc1 | 93%
13 | O=C1CCN(Cc2ccccc2)CCN1[C@H](CSc1ccccc1)c1ccccc1 | 90%
14 | COc1ccc(S(=O)(=O)NCCc2c[nH]c3ccccc23)cc1OC | 100%
15 | OCC1(CCc2ccccc2)CCN(Cc2ccc3nsnc3c2)CC1 | 89%
16 | CC(C)(C)NC(=O)Cn1cnc2cc([N+](=O)[O-])ccc2c1=O | 88%
17 | CC(C)(C)NC(=O)NC(=O)COC(=O)C1c2ccccc2Oc2ccccc21 | 100%
18 | CCC(=C/c1sc2ccc3ccccc3c2[n+]1C)/C=C1\Sc2ccc3ccccc3c2N1C | 9% [inhibitor] (active)
19 | COc1ccc(NC(=O)CS(=O)(=O)c2ccccc2)cc1 | 109%
20 | CS(=O)(=O)N(Cc1nc2sc3c(c2c(=O)[nH]1)CCCC3)C1CCCCC1 | 99%
21 | COCCNC(=O)CSc1nc2sccc2c(=O)n1-c1ccccc1 | 101%
22 | Cc1cccc(OCC(=O)NCC(=O)N/N=C/c2ccc(N(C)C)cc2)c1 | 106%
23 | Cc1ccccc1C(OCC(O)CN1CCCCC1CCO)c1ccccc1 (stereo unspecified) | 121%

Row | Compound | binding response (% of control)
24 | CS(=O)(=O)N(CC(=O)N1CCCCCC1)c1cccc(Cl)c1Cl | 108%
25 | COc1ccc(CCOC(=O)CNC(=O)c2ccc(Cl)cc2Cl)cc1 | 86%
26 | COC(=O)c1ccc(C(=O)OC)c(NC(=S)N2CCN(c3ccc(F)cc3)CC2)c1 | 98%
27 | Cc1[nH]c2ccccc2c1/C=N\NC(=O)Cn1nnc(-c2ccccc2)n1 | 107%
28 | C=CCOC(=O)C1=C[C@H](c2ccc(Br)cc2)C[C@H](OCCCCO)O1 | 95%
29 | COc1cccc(CNCCc2c[nH]c3ccccc23)c1OCc1ccccc1F | 159% (active)
30 | CCOc1ccc(N(CC(=O)NCCc2ccc(F)cc2)S(=O)(=O)c2ccccc2)cc1 | 96%
31 | O=C(Nc1cccc(-c2nc3ccccc3[nH]2)c1)c1ccc(C(=O)Nc2cccc(-c3nc4ccccc4[nH]3)c2)cc1 | 63% [inhibitor] (active)
32 | CC(=O)[C@@]12O[C@@H]1C[C@H]1[C@@H]3CC[C@H]4C[C@@H](O)CC[C@]4(C)[C@H]3CC[C@@]12C | 107%
33 | COc1ccccc1OCCNCC(O)COc1cccc2[nH]c3ccccc3c12 (stereo unspecified) | 166% (active) and 155% (active) and 213% (active)
34 | O=C(CC1NCCNC1=O)Nc1cc(Cl)cc(Cl)c1 (stereo unspecified) | 108%
35 | COC(=O)CN1C(=O)C(C)(C)Oc2ccc(C(=O)Nc3cccc(OC)c3)cc21 | 108%
36 | CCCCN1C(N)=NC[C@@H]1CC1CCCCC1 | 119%
37 | Cc1cccc(NC(=S)NCCc2ccc(Cl)cc2)c1C | 106%
38 | CCCCN(CCCC)CCNC(=O)CN1C(=O)COc2ccc(S(=O)(=O)N3CCOCC3)cc21 | 103%
39 | Cc1cc(/C=C2/C(=N)N3C(=NC2=O)SN=C3S(C)(=O)=O)c(C)n1-c1ccccc1 | -2% (active)
40 | Cc1cc(NC(=O)COc2ccc(Cl)cc2Cl)n(CCC#N)n1 | 88%
41 | C#CCOCCOCCOCCNc1nc(N2CCN(C(=O)[C@H](CCC(=O)O)n3cc(C(N)CO)nn3)CC2)nc(N2CCN(C(=O)[C@H](Cc3ccc(O)cc3)n3cc(C(N)[C@H](C)CC)nn3)CC2)n1 (stereo partly specified) | 108%
42 | COc1ccc(CNC(=O)[C@@H]2CC=C[C@@H]3CCN(C4CC4)C(=O)[C@@H]32)cc1 | 98%
43 | CCCCOC(=O)c1ccc(N2C(=O)CC(N3CCN(C/C=C/c4ccccc4)CC3)C2=O)cc1 (stereo unspecified) | 176% (active)
44 | CS(=O)(=O)N(CC(=O)N1CCN(Cc2ccccc2)CC1)c1ccc2c(c1)OCCO2 | 103%
45 | Cc1ccc(NC(=S)N(CCCN2CCC(C)CC2)Cc2ccco2)cc1 | 107%
46 | CCN(CC)C(=O)CC(c1ccc2c(c1)OCO2)c1c(OC)cc(OC)c2c(-c3ccccc3)cc(=O)oc12 (stereo unspecified) | 143% (active)
